Only some compounds are listed: those with a hit (about 27% of all), similar ones and a draw of the others.
CYP2C9 inh = blocks human cytochrome P450 2C9; P11712; CYP2C9 Supersomes, luciferin-H conversion, luminescence; hit rate 20% among 96,000; inhibition, % at 5 µM;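 active means blocking of liver enzyme CYP2C9 beyond about 50% at 5 µM, limit read from the data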
CYP2C9 activ = activators of human CYP2C9. AID 1024. activation factor at 5 µM. hit rate 1.4% among 96,000. recombinant CYP2C9, luciferin-H conversion, luminescence; hits give high values; factor 1 = untreated enzyme, 0 = blocked;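 active means activation factor of 2 or more for CYP2C9 at a 5 µM dose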
CYP2C19 activ = activators of human cytochrome P450 2C19; P33261; 96,000 tested, under 10 active; recombinant CYP2C19, luciferin-H EGE luminescence; hits give high values; 0 = fully inhibited enzyme, 1 = untreated enzyme; activation factor at 5 µM;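 active means activation factor of at least 2 at 5 µM in the primary screen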
Target sequence (P33261 whole entry, looked up): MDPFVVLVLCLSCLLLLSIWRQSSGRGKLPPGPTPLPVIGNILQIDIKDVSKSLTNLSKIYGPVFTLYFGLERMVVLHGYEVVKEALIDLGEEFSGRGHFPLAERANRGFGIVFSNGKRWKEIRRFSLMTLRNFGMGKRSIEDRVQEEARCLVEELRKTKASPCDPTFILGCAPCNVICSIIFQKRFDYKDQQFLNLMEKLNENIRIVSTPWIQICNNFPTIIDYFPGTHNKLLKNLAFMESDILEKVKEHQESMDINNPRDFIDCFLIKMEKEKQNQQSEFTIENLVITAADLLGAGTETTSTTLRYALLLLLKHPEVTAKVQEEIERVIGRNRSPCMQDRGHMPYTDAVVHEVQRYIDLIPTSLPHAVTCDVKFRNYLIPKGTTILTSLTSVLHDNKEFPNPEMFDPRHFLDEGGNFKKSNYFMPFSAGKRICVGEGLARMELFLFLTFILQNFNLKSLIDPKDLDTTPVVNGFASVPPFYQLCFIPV
sEH act = soluble epoxide hydrolase (human) activation | P34913 | activation, % at 2 µM | hit rate 0.04% among 91,000 | purified human sEH enzymatic activity, activator screen; in the data active means activation above about 37%
CYP2C19 inh = inhibitors of human CYP2C19; inhibition, % at 5 µM; hit rate 21% among 96,000; CYP2C19 Supersomes, luciferin-H EGE luminescence, 30 min; P33261;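 active means CYP2C19 inhibition above a set limit at 5 µM in the primary screen, cut at about 50% in these data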
sEH inh = soluble epoxide hydrolase (human) inhibition; hit rate 0.34% among 91,000; recombinant human sEH enzymatic activity assay; AID 707; inhibition, % at 2 µM; in the data active means inhibition above about 80%
A number is an active result; n = inactive; x = no result shown.

SMILES	CYP2C9 inh	CYP2C9 activ	CYP2C19 activ	sEH act	CYP2C19 inh	sEH inh
Cc1cc(C)nc(SCC(=O)Nc2ccc(S(=O)(=O)N3CCCCC3)cc2)n1	75.3	n	n	n	n	n
C/C(CC(=O)NCCCN1CCOCC1)=N\NC(=O)COc1ccc(Cl)cc1	n	n	n	n	n	n
COc1ccc(C(=O)N(CC2CCCO2)C(C(=O)NC2CCCC2)c2ccc(Cl)cc2)cc1OC (stereo not drawn)	n	n	n	n	n	n
COc1ccc(-n2nc3c(c2NC(=O)c2ccc(Br)cc2)CS(=O)C3)cc1 (stereo not drawn)	n	n	n	n	n	n
C1=C(CCNC2=NCCCCC2)CCCC1	n	n	n	n	n	n
COc1ccc(C2C=C(c3cccs3)Nc3nc(CCCO)nn32)cc1 (stereo not drawn)	n	n	n	n	n	n
O=C(CCC1CCCCC1)NNC(=O)NC12CC3CC(CC(C3)C1)C2	n	n	n	n	95	84
COc1ccc(C)cc1NC(=O)c1ccoc1C	n	n	n	n	n	n
CC1CCN(S(=O)(=O)c2ccc3c(c2)oc(=O)n3CC(=O)N2CCc3ccccc3C2)CC1	n	n	n	n	n	n
COc1ccc2[nH]c(C)c(C(=O)CN3CCN(C(=O)c4ccco4)CC3)c2c1	n	n	n	n	n	n
COCCn1nnnc1C(CC(C)C)N1CCN(C(=O)c2ccco2)CC1 (stereo not drawn)	n	n	n	x	n	x
O=S(=O)(NC1CCCCC1NS(=O)(=O)c1ccc(F)cc1)c1ccc(F)cc1 (stereo not drawn)	87	n	n	n	62	n
O=C(NC1CCCCC1)C(c1ccc2ncccc2c1)N(Cc1ccc2c(c1)OCO2)C(=O)c1cccs1 (stereo not drawn)	54	n	n	n	n	n
CC(=O)OCc1c(COC(C)=O)[n+](=O)c2ccccc2n1[O-]	n	n	n	n	n	n
CC(=O)Nc1sc(NC(=O)c2ccc(C)cc2)nc1-c1cccs1	x	x	x	n	x	n
CC(=O)Nc1ccc(NC(=O)CN(c2cccc(C)c2)S(C)(=O)=O)cc1	n	n	n	n	52	n
COC(=O)c1ccccc1NC(=O)CSc1ccccc1	n	n	n	x	95	x
O=C(Nc1cccc(F)c1)C1CCN(C(=O)Cc2ccccc2)CC1	n	n	n	x	n	x
CCCCCC/C(=N\NS(C)(=O)=O)c1ccccc1	n	n	n	n	n	n
O=C(NN1C(=O)/C(=C/c2cccnc2)SC1=S)C(c1ccccc1)c1ccccc1	82	n	n	n	n	n
Cc1nnc(N2CCN(C)CC2)c2nn(-c3ccc(Cl)cc3)c(C)c12	x	x	x	n	x	n
CCOc1ccc(NC(=O)C2CCCN(S(=O)(=O)c3c(C)nn(C)c3C)C2)cc1 (stereo not drawn)	n	n	n	n	n	n
CCCn1nnc(NC(=O)c2cc(Br)ccc2OC)n1	n	3.6	n	n	74	n
O=c1oc2ccccc2n1CSc1nc2ccccc2s1	84	n	n	x	100	x
Cc1ccc(-n2cnc3cc(NCc4cccs4)ccc32)cc1	93.3	n	n	n	89.5	n
SMILES	CYP2C9 inh	CYP2C9 activ	CYP2C19 activ	sEH act	CYP2C19 inh	sEH inh
COc1ccc(OC)c(NC(=O)CN(c2ccc(C)cc2)S(=O)(=O)c2c(C)noc2C)c1	n	n	n	n	n	n
Cc1nnc(SCC(=O)Nc2sc3c(c2C#N)CCCCC3)n1N	n	n	n	n	n	n
CC(C)c1ccc(NC(=O)NC2CCN(CC(=O)Nc3cccc4ccccc34)CC2)cc1	n	n	n	n	56.5	89.6
COC(=O)C1C(=O)C=C(N2CCOCC2)CC1(C)C (stereo not drawn)	n	n	n	x	n	x
Cc1nn(-c2cc(C)c3ccccc3n2)c2c1CCC2	n	n	n	n	n	n
Cc1ccc(C)c(-n2c(CNc3ccc(F)cc3)nnc2SCC(N)=O)c1	n	n	n	x	n	x
Oc1ccc(/C=N/Nc2nccnc2Cl)c(O)c1	52	n	n	n	n	n
CC(OC(=O)c1cc2sccc2n1C)C(=O)NCc1ccco1 (stereo not drawn)	79	n	n	n	90	n
CCOC(=O)COc1ccc(S(=O)(=O)NCc2ccncc2)cc1	67	n	n	n	98	n
Cc1ccc(/C=C/c2ccc(=O)n(Cc3ccc(Cl)cc3Cl)n2)cc1	n	n	n	n	n	n
COC(=O)[C@@H](NC(=O)N1CCN(c2cccc(C(F)(F)F)c2)CC1)C(C)C	n	n	n	n	53	n
CC/C(CC(C)(C)c1ccccc1)=N\O	n	n	n	n	79	n
CCc1cc2c(=O)n(-c3ccc(C)cc3)cnc2s1	x	x	x	n	x	n
COCCNC(=O)CN1CCC(NC(=O)Nc2ccc(C(F)(F)F)cc2)CC1	n	n	n	n	n	89.1
CN1CCN(S(=O)(=O)c2ccc(SCCOc3ccccc3)nc2)CC1	n	n	n	n	51	n
CC1=C(C(=O)N(C)C)C(c2cccc(Cl)c2)NC(=O)N1 (stereo not drawn)	n	n	n	x	n	x
O=C(NC1CCCC1)C(c1ccccc1F)N(C(=O)c1ccco1)C1CCCC1 (stereo not drawn)	51	n	n	x	n	x
Nn1c(-c2cccs2)nc2sc3c(c2c1=O)CCCC3	100	n	n	n	81	n
Cc1ccc(S(=O)(=O)C2(C(=O)N3CCCCCC3)CC2)cc1	n	n	n	n	78.6	n
COc1ccc(-n2c(SCC(=O)N3CCCCC3C)nnc2-c2cccnc2)cc1 (stereo not drawn)	n	n	n	n	n	n
O=C(CN(C(=O)CCC(=O)Nc1nccs1)c1cccc(F)c1)NCC1CCCO1 (stereo not drawn)	n	n	n	n	n	n
COc1ccc(-c2ccc(/C=C3\C(=O)N(c4ccccc4)N=C3c3ccccc3)o2)c([N+](=O)[O-])c1	70.7	n	n	n	55.9	n
COc1ccc2nc(SCC(=O)Nc3ccccc3C)[nH]c2c1	87.8	n	n	n	67.7	n
COc1ccc(N/C=C(\C#N)c2nc3ccccc3n2C)c(OC)c1	n	n	n	n	n	n
O=C(c1ccco1)N1CCN(C(=O)c2cccs2)CC1	n	n	n	n	51.9	n
SMILES	CYP2C9 inh	CYP2C9 activ	CYP2C19 activ	sEH act	CYP2C19 inh	sEH inh
CCOc1ccc(NS(=O)(=O)c2cc(Cl)ccc2OC)cc1	91	n	n	n	n	n
Brc1ccc(CN2CCN(c3ccccn3)CC2)s1	90	n	n	n	99	n
Cc1nc(-c2ccccc2)nc2[nH]c(C(C)C)cc(=O)c12	81	n	n	n	n	n
CN(CCNC(=O)C1CCN(S(=O)(=O)N2CCOCC2)CC1)CCc1ccccc1	n	n	n	n	n	n
COc1ccccc1N1CCN(C(c2cccs2)C(C)NC(=O)c2cccs2)CC1 (stereo not drawn)	x	x	x	n	x	n
COc1ccc(NC(=O)C2CCCO2)cc1 (stereo not drawn)	x	x	x	n	x	n
COc1ccc(C(=O)N(Cc2ccco2)C(C(=O)NC2CCCC2)c2ccc(O)cc2)cc1OC (stereo not drawn)	56	n	n	n	50	n
CCC(=O)Nc1ccc(S(=O)(=O)NCCc2ccccc2)cc1	n	n	n	n	75	n
O=[N+]([O-])c1ccc2c(c1)oc1ccccc12	n	n	n	n	n	n

High-throughput results deposited in PubChem by several laboratories.
